# Source: PubChem BioAssay (The Scripps Research Institute Molecular Screening Center)
# Hits are enriched below; roughly 3.5% of the tested compounds scored in any of these assays.
# FBW7 activator = activators of human E3 ligase FBW7; Q969H0; normalized activity (activation), % at 26.1 µM; AlphaScreen FBW7–phospho-cyclin E peptide binding, activator screen; AID 1259310; 650,000 compounds, 0.13% hits; in the data active = normalized activity above about 1.9%;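 note: purified mutant Fbw7 with reduced substrate affinity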
# Target sequence (Q969H0 whole entry, looked up): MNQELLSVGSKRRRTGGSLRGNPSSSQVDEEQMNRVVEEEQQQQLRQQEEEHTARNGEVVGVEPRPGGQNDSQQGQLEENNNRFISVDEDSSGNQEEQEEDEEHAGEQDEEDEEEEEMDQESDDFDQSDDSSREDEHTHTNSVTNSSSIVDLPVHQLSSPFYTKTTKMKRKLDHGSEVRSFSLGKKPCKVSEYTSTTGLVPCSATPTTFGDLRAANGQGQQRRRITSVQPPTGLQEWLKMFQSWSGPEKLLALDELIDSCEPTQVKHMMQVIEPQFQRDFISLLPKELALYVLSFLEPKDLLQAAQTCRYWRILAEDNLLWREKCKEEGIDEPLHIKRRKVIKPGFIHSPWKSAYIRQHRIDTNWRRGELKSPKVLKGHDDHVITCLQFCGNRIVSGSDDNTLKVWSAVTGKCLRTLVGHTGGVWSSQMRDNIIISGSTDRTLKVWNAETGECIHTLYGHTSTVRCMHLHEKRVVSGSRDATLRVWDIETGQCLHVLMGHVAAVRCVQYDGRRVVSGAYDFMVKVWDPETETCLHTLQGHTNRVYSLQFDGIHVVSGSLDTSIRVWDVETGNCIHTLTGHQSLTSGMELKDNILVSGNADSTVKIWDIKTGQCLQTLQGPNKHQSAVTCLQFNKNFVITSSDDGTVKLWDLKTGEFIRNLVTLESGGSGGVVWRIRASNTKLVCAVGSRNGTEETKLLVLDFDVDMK
# TEAD-YAP block = TEAD-YAP interaction inhibition; HEK-TIYL cells, TEAD-Gal4/YAP UAS-luciferase luminescence; inhibition, % at 9.12 µM; AID 1259422; 640,000 compounds, 1.4% hits; in the data active = inhibition above about 32%
# MITF primary = human MITF inhibition, primary screen; 650,000 compounds, 0.91% hits; O75030; AlphaScreen MITF homodimerization, bead proximity signal; AID 1259374; inhibition, % at 2.6 µM; in the data active = inhibition above about 50%
# GPR151 activ = human GPR151 activation. Q8TDV0. PathHunter beta-arrestin GPR151 cells, luminescence. activation, % at 11.2 µM. 650,000 compounds, 1% hits. AID 1508602; in the data active = activation above about 4.9%
# MITF inh conf = human MITF inhibition, confirmation; shares compounds with MITF primary; 4,700 compounds, 16% hits; inhibition, % at 2.6 µM; AID 1259372; AlphaScreen MITF homodimerization, biotin/His-MITF beads;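 active = inhibition above a cutoff derived from the DMSO control wells, cut at about 28% in these data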;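 note: inhibitors lower the bead chemiluminescence by keeping MITF from dimerizing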
# AlphaScreen DR = AlphaScreen optical interference, dose response counter-screen. shares compounds with MITF primary. AlphaScreen optical interference counterscreen, cell-free. IC50, µM. 480 compounds, 6% hits. AID 1259373; call rule not given here
# AS interf ctr = optically interferes with AlphaScreen signal; AID 1259376; inhibition, % at 2.6 µM; 4,700 compounds, 7.6% hits; shares compounds with MITF primary; LysRS AlphaScreen counterscreen, signal interference, triplicate;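 active = inhibition above a cutoff derived from the DMSO control wells, cut at about 30% in these data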
# GPR151 confirm = human GPR151 activation, confirmation screen | shares compounds with GPR151 activ | GPR151 PathHunter beta-arrestin cells, luminescence, 90 min; % of EA-reagent control over plate median | activation, % at 11.2 µM | 6,700 tested, under 10 active | AID 1508609;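 active = mean percent activation across replicates above the confirmation screen cutoff of 4.91%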
# GPR119 counter = counter-screen for GPR151 activators: effect on human GPR119. 6,700 compounds, 0.3% hits. activation, % at 11.2 µM. GPR119 PathHunter beta-arrestin cells, luminescence, 90 min; 0 = compound-well median, 100 = enzyme-acceptor control. shares compounds with GPR151 activ;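 active = mean percent activation in the counterscreen above 29.09%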;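 note: counterscreen on off-target GPR119 to flag nonselective hits from the GPR151 activator screen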
# Hits are given with their value; . = inactive; / = not tested or not shown; ! = not active in a repeat.
SMILES,FBW7 activator,TEAD-YAP block,MITF primary,GPR151 activ,GPR151 confirm,GPR119 counter,others
CCC(C)N1CCN(Cc2ccc(OC)cc2)CC1 (stereo unspecified),.,.,69.1,.,/,/,MITF inh conf=.;AS interf ctr=.
NC(=O)c1cc([N+](=O)[O-])ccc1N1CCNCC1,.,.,.,.,/,/,
O=c1c2ccccc2nc(/C=C/c2ccc(O)cc2)n1-c1ccccc1,.,.,.,.,/,/,
C=C(C)[C@@H]1C2C(=O)O[C@H]1[C@H]1OC(=O)[C@@]34OC3C[C@]2(O)[C@@]14C (stereo partly specified),.,.,.,7.9!,.,.,
Cc1c(N=Nc2c(O)[nH]c(=S)[nH]c2=O)c(=O)n(-c2ccccc2)n1C,.,.,92,15,.,.,MITF inh conf=36;AS interf ctr=100
CCCCOC(=O)C1=C(N)OC(C)=C(C(=O)OCCOC)C12C(=O)Nc1ccccc12 (stereo unspecified),.,.,.,5.3,.,.,
CCN1CC2(COC)CC[C@H](O)C34C5C[C@@H]6C(OC)C[C@@](O)(C5[C@H]6OC(C)=O)[C@@H](CC23)[C@@H]14 (stereo partly specified),.,.,.,5.4,.,.,
COc1cccc(/C=C/c2nc3ccccc3c(=O)n2-c2ccc(C)cc2)c1O,.,.,.,.,/,/,
COc1ccc(C(=O)C2CCCN(C)C2)c(OC)c1 (stereo unspecified),.,.,.,5.0,.,.,
O=c1[nH]c(=S)n(Cc2ccco2)c(O)c1C=NCc1cccs1,.,.,.,.,/,/,
CCOc1cccc(CNC2CN3CCC2CC3)c1 (stereo unspecified),.,.,.,6.9,.,.,
Cc1cccn2c(=O)c3cc(C#N)c(=O)n(CCN4CCOCC4)c3nc12,.,.,.,.,/,/,
CN1CCN(Cc2cccc3ccccc23)CC1,.,.,.,.,/,/,
Cc1c(C(=O)c2ccc3ccccc3c2)c2cccc3c2n1[C@H](CN1CCOCC1)CO3,.,/,.,5.4,.,.,
Clc1cccc(CN2CCN(Cc3ccccc3Br)CC2)c1,.,.,77.4,.,/,/,MITF inh conf=.;AS interf ctr=.
O=C1NC(=S)NC(=O)C1=Cc1ccc(O)cc1,.,.,.,.,/,/,
O=C1CC(c2cnc[nH]2)C2(CCCCC2)O1 (stereo unspecified),.,.,.,7.9,.,.,
COc1cccc(N2CCN(Cc3c(F)cccc3F)CC2)c1,.,.,.,.,/,/,
O=C1NC(=O)C(CCc2ccncc2)(Cc2cccs2)C(=O)N1c1ccccc1F (stereo unspecified),.,.,.,.,/,/,
COc1ccc(C(CN(C)C)C2(O)CCCCC2)cc1 (stereo unspecified),.,.,.,8.7!,.,.,
O=C1c2ccccc2-c2onc3c(Br)cc(N4CC4)c1c23,.,.,.,.,/,/,
Cc1cccc(CN2CCN(Cc3ccccc3F)CC2)c1,.,.,79,.,/,/,MITF inh conf=.;AS interf ctr=.
CCC(C)N1CCN(Cc2ccc(Br)cc2)CC1 (stereo unspecified),.,.,70.5,.,/,/,MITF inh conf=.;AS interf ctr=.
CNC(=O)c1nn(Cc2ccc(S(=O)(=O)N(C)c3ccccc3)cc2)c2ccccc12,.,.,.,.,/,/,
O=[N+]([O-])c1ccc(N2CCN(Cc3cc(F)ccc3F)CC2)cc1,.,.,58,.,/,/,MITF inh conf=.;AS interf ctr=.
SMILES,FBW7 activator,TEAD-YAP block,MITF primary,GPR151 activ,GPR151 confirm,GPR119 counter,others
CSc1ccc(CN2CCN(Cc3ccc(F)cc3)CC2)cc1,.,.,78,5.2,.,.,MITF inh conf=.;AS interf ctr=.
CC(C)C(=O)Nc1ccc(S(=O)(=O)N2CC3CC(C2)c2cccc(=O)n2C3)cc1 (stereo unspecified),.,.,.,13,.,.,
CN1CCN(Cc2ccccc2Cl)CC1,.,.,64.1,.,/,/,MITF inh conf=.;AS interf ctr=.
O=C(c1ccc(N2CCCC2)c([N+](=O)[O-])c1)N1CC2CC(C1)c1cccc(=O)n1C2 (stereo unspecified),.,.,.,.,/,/,
CCOC(=O)C1=C(N)OC(C)=C(C(=O)OCCOC)C12C(=O)Nc1ccccc12 (stereo unspecified),.,.,.,.,/,/,
COc1cccc(CN(CCN(C)C)C(=O)c2cn(CCN3CCCC3)c3cc(-c4cn[nH]c4)ccc23)c1,.,.,.,.,/,/,
Cc1ccc(CN2CCN(Cc3ccccc3Cl)CC2)cc1,.,.,58.6,.,/,/,MITF inh conf=.;AS interf ctr=.
CCCCCCCCCCCCCCCC[n+]1ccccc1,.,60,.,5.0,.,.,
CN(C)[C@@H]1C(=O)C(C(N)=O)=C(O)[C@@]2(O)C(=O)C3=C(O)c4c(O)cccc4[C@@](C)(O)[C@H]3C[C@@H]12,.,.,.,.,/,/,
CCN1CCN(Cc2cccc(Cl)c2Cl)CC1,.,.,.,.,/,/,
Cc1ccccc1NC(=O)C1C(C)(C)C1(C)C,.,.,.,9.3,.,.,
CC(C)CN1CCN(Cc2ccc3c(c2)OCCO3)CC1CCO (stereo unspecified),.,.,.,.,/,/,
C[C@]12CC[C@H](O)C[C@H]1CC[C@@H]1[C@@H]2CC[C@]2(C)[C@@H](C3=CC(=O)OC3)CC[C@]12O,.,/,.,.,/,/,
CN(C)[C@@H]1C(=O)C(C(N)=O)=C(O)[C@@]2(O)C(=O)C3=C(O)c4c(O)cccc4[C@@](C)(O)[C@H]3[C@H](O)[C@@H]12,.,.,64,7.4!,.,.,MITF inh conf=62;AlphaScreen DR=4.4!;AS interf ctr=31!
Clc1cccc(N2CCN(Cc3ccccc3)CC2)c1,.,.,.,.,/,/,
CC(=O)c1ccc(-c2ccc(C=C3C(=O)NC(=S)NC3=O)o2)cc1,.,.,.,.,/,/,
CO/N=C/c1c[nH]c2ccc(Br)cc12,.,.,.,.,/,/,
O=C(Oc1cccc2cccnc12)c1cccc(S(=O)(=O)N2CCCCCC2)c1,.,.,.,.,/,/,
CC(Cc1cccnc1)NCc1c(C(=O)N2CCCCCCC2)nc2ccc(Cl)cn12 (stereo unspecified),.,.,.,5.0,.,.,
COc1ccc(C(=O)O)cc1OC,.,.,.,5.7,.,.,
O=[N+]([O-])c1cccc(CN2CCN(c3ccc(F)cc3)CC2)c1,.,.,.,.,/,/,
CC1=NCCc2c1[nH]c1cc(O)ccc21,.,.,.,5.0!,.,.,
Cc1cc(=O)[nH]c(N/N=C/c2ccc(OC(=O)c3cccc([N+](=O)[O-])c3)cc2)n1,.,.,.,.,/,/,
